Results reported in PubChem BioAssay (NCI).
About 83,000 compounds went through this panel and 20% of them were active in at least one assay; those are over-represented in the sample as a whole.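 In brief: 96-well plates, 48 h treatment, single concentration, percent growth endpoint.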 A number with no mark means an inactive call. Active and inactive are the calls of the source. How the source made its calls: active means growth percent below 10; inactive means the rest.

Columns and labels:
Experiment in all cases: NCI-60 one-dose screen, 48 h (100 = growth as untreated, 0 = no growth, -100 = all killed)
Settings in all cases: 10 µM unless noted
[1] = system: SK-MEL-2 melanoma
[2] = system: EKVX NSCLC
[3] = system: SN12C renal
[4] = system: UO-31 renal
[5] = system: TK-10 renal
[6] = system: ACHN renal
[7] = system: CAKI-1 renal
[8] = system: A498 renal
[9] = system: CCRF-CEM leukemia
[10] = system: MOLT-4 leukemia

Compound | growth [1] | growth [2] | growth [3] | growth [4] | growth [5] | growth [6] | growth [7] | growth [8] | growth [9] | growth [10]
COc1ccc(N=Nc2c(N)nn3c(-c4cc5ccccc5oc4=O)ccnc23)cc1 | 39.3% | 44.1% | 24.1% | 40.7% | 77.7% | 3.84% (active) | 53.8% | 138% | 96.3% | 104%
CC(=O)C[n+]1cccc2c3ccccc3ccc21 | 106% | 56.6% | 80.1% | 83% | 101% | 92.1% | 94.1% | 110% | 65.5% | 53.9%
COc1ccc(N=Nc2c(N)nn3c(-c4ccc([N+](=O)[O-])cc4)ccnc23)cc1 | 106% | 97.5% | 92.7% | 97.1% | 113% | 107% | 88.9% | 114% | 92% | 96%
O=C(N/N=C/c1ccc(Cl)o1)c1[nH]c2ccc(Br)cc2c1-c1ccccc1 | 12.3% | 12% | -60.9% (active) | -34.5% (active) | -11.7% (active) | -46% (active) | -0.252% (active) | -25.6% (active) | -2.11% (active) | 3.03% (active)
C#CCN(C)CCCOc1ccc(N(CC)C(=O)c2cc(C(C)C)c(O)cc2O)cc1Cl | -57.9% (active) | -7.81% (active) | -52.1% (active) | 8.11% (active) | 11.1% | 11.6% | 9.89% (active) | 21.6% | 7.35% (active) | -33.6% (active)
COc1cccc(/C=C/c2nc3ccccc3c(=O)n2CC(=O)Nc2ccccc2)c1 | 81% | 85.1% | 17.6% | -24.8% (active) | 11.7% | -15.6% (active) | 72.3% | 28% | 90.1% | 94.2%
Nc1nc(-c2ccccc2)c(N=Nc2ccc(Cl)cc2Cl)s1 | -61.1% (active) | -30.5% (active) | -95% (active) | -20% (active) | -13.9% (active) | -31.2% (active) | -34.3% (active) | -16.8% (active) | -0.55% (active) | -24.6% (active)
Clc1ccc(-c2nc3ccc(-c4nnc(SCc5ccccc5)o4)cc3[nH]2)cc1 | 75.3% | -24.4% (active) | -57.9% (active) | 49.3% | 90.6% | 45% | 37.5% | 112% | 34.1% | 27.7%
Cc1ccc(Cl)cc1NC(=O)N/C(N)=N/c1nc2ccccc2s1 | -20.6% (active) | 15.8% | -40% (active) | -13% (active) | 14.7% | -50.3% (active) | -2.72% (active) | 5.76% (active) | -6.91% (active) | -8.52% (active)
COc1ccc(C2=NN(C(=O)[C@H]3[C@@H](c4ccco4)c4sc(=O)[nH]c4S[C@@H]3C)C(c3ccc4ccccc4c3)C2)cc1 (stereo not given in full) | 32.3% | 23.2% | 39% | 19.5% | 50.4% | 16% | 20.7% | 102% | 6.09% (active) | 12%
c1ccc(CSc2nnc(-c3ccc4nc(-c5ccccc5)[nH]c4c3)o2)cc1 | 57.5% | 57.3% | -48.3% (active) | 40.6% | -2.54% (active) | 1.16% (active) | -44.9% (active) | -8.46% (active) | 73.8% | 58.2%
COc1cccc(-c2ccc(/C=N/NC(=O)c3[nH]c4ccc(Br)cc4c3-c3ccccc3)s2)c1 | -3.93% (active) | 17.9% | 0.265% (active) | 19.9% | 8.47% (active) | 7.04% (active) | 9.77% (active) | 63.2% | 16% | 6.82% (active)
COc1ccc2c(c1)C(Sc1ccc(Br)cc1)c1c(nc(N)c(C#N)c1N)O2 (stereo not given) | 94.3% | 67% | 77.1% | 43.7% | 108% | 79.7% | 80.3% | 103% | 9.55% (active) | 55%
O=C1/C(=C/c2cccc3c2OCO3)Cc2c(F)cc(Br)cc21 | 111% | 94.4% | 111% | 90% | 115% | 108% | 94.6% | 152% | 103% | 106%
O=C(N/N=C/c1ccsc1)c1[nH]c2ccc(Br)cc2c1-c1ccccc1 | -82.8% (active) | -26.3% (active) | -87.5% (active) | -49.4% (active) | -13.3% (active) | -28% (active) | -21.8% (active) | -48.1% (active) | 6.69% (active) | -8.25% (active)
Cc1[nH]nc2ccc3nc(-c4cn[nH]c4C(F)(F)F)c4c(c3c12)CCCC4 | -68.2% (active) | -40.5% (active) | -22.4% (active) | -30.5% (active) | -56.2% (active) | 1.85% (active) | -9.8% (active) | -61.1% (active) | -12.1% (active) | 2.2% (active)
Nc1ccc(-c2ccc3ncnc(N4CCc5cc(F)c(Cl)cc54)c3c2)cn1 | 29% | -29.2% (active) | 19.2% | 3.05% (active) | -7.15% (active) | 8.96% (active) | 5.25% (active) | -13.2% (active) | 10.6% | 1.81% (active)
COc1c2c(cc3c1C(CCc1ccccc1)N(C)CC3)OCO2 (stereo not given) | -18.1% (active) | 16.1% | 8.61% (active) | 14.3% | 33.5% | 14.9% | 14.5% | -15.4% (active) | 14.2% | 8.71% (active)
CN(C)c1ccc(/C=C/c2n(Cc3ccc4ccccc4c3)c3ccccc3[n+]2Cc2ccc3ccccc3c2)cc1 | -70.8% (active) | -95.8% (active) | -80.5% (active) | -91.9% (active) | -81.1% (active) | -97.6% (active) | -95.9% (active) | -82.1% (active) | -48.5% (active) | -38.1% (active)
Cc1ccc(C(=O)Nc2cc(-n3ccnc3)cc(C(F)(F)F)c2)cc1-n1cc(-c2cnc3cccnn23)nn1 | 61.1% | 117% | 105% | 61.4% | 135% | 97.8% | 113% | 180% | 96% | 105%
CN(C)CCCc1ccc(Nc2cnn(C)c(=O)c2Cl)cc1 | 112% | 98.1% | 100% | 88.1% | 109% | 113% | 83.5% | 94.7% | 102% | 115%
COc1ccc(C(=O)c2c(N)c(C#N)cn2-c2ccc([N+](=O)[O-])cc2)cc1 | 108% | 93.6% | 101% | 90.1% | 117% | 106% | 85.4% | 126% | 112% | 105%
O=C(COc1ccc(/C=C2/C(=O)Nc3ccc(Cl)cc32)cc1)Nc1ccc(Br)cc1 | 16.3% | -27.8% (active) | -80.6% (active) | -73.7% (active) | -65.4% (active) | -82.9% (active) | -73% (active) | -51% (active) | -23.9% (active) | -46.5% (active)
COC(=O)c1c(C(=O)OC)c2ccc3c4ccccc4ccc3n2c1C(=O)C(C)Br (stereo not given) | 26.9% | 86.5% | 35.7% | 45% | 58.1% | 43.9% | 71.3% | 87.2% | -4.34% (active) | 0.188% (active)
N/C(=N\c1nc2ccccc2s1)NC(=O)Nc1ccccc1[N+](=O)[O-] | 20.5% | 38.7% | 5.63% (active) | 26.8% | 52.8% | 20.2% | 16% | 89% | 1.29% (active) | 15.2%
COc1ccc2oc(=O)c(-c3csc(N/N=C(\C)c4cc(OC)c(OC)c(OC)c4)n3)cc2c1 | 99.7% | 94.7% | 80.5% | 90.8% | 94.2% | 78.7% | 97.8% | 145% | 81.3% | 81%
